Measured values as given in PubChem BioAssay (Tox21).
Results filed as inconclusive are left out. Active and inactive are the calls of the source. Unless noted, the call rests on the fitted dose curve; in most records, active means well fitted curve in the direction sought with a large enough effect in the repeat runs; inconclusive means weak or mixed curves; inactive means no such curve, though single readings can be large; an effect the other way counts as inactive or inconclusive.

Assays:
[1] = qHTS assay for small molecules that induce genotoxicity in human embryonic kidney cells expressing luciferase-tagged ATAD5 (AID 651632); further: nearly all actives have a fitted effect of over 15% in size
How it was run: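 Test compounds were delivered by pin tool onto HEK293T reporter cells (2,000/well) expressing ATAD5 fused to luciferase. After 16 hr at 37C, 5% CO2, Amplite was added for 30 min at room temperature and luminescence was measured.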

[2] = qHTS assay for small molecule agonists of the p53 signaling pathway - cell viability (AID 651633; calls by dose curve;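 further: p53RE-bla HCT reporter cells with a stable beta-lactamase p53 reporter; series mostly up to about 83 µM; nearly all actives have a fitted effect of over 30% in size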)
How it was run: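 Viability counter-read: CellTiter-Glo luminescence (30 min, room temperature) in the same p53RE-bla plates. These plates had been exposed to compounds for 16 h at 37 C.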

[3] = qHTS assay for small molecule disruptors of the mitochondrial membrane potential - cell viability (AID 720634; calls by dose curve;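 further: human HepG2 liver cancer cells; series mostly up to about 83 µM; nearly all actives have a fitted effect of over 20% in size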)
How it was run: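 Same-well counter-screen: following the MMP dye addition, CellTiter-Glo was added to 1 hr compound-treated HepG2 cells and luminescence read after 30 min at room temperature.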

[4] = qHTS assay for small molecule disruptors of the mitochondrial membrane potential (AID 720635)
How it was run: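 Mitochondrial membrane potential tracked with Mito-MPS dye, red aggregates (ex 540/em 590 nm) against green monomers (ex 490/em 535 nm). Compound treatment 1 hr at 37C, dye 30 min in HepG2.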

[5] = qHTS assay to test for compound auto fluorescence at 590 nm (red) in HepG2 cells (AID 720674)
How it was run: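 1 hr compound incubation on HepG2 cells, 37 C, 5% CO2; plate read ex 540 nm / em 590 nm; intensities reported as Rose Bengal sodium equivalents.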

[6] = qHTS assay to test for compound auto fluorescence at 535 nm (green) in HepG2 cells (AID 720675)
[7] = qHTS assay to test for compound auto fluorescence at 460 nm (blue) in HEK293 cells (AID 720678)
How it was run: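 Cells were seeded and left to adhere for 4-5 hr at 37C. Compounds were then pin-transferred. After an overnight incubation at 37C under 5% CO2, intrinsic fluorescence at 405/460 nm was measured and referenced to triamterene.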

[8] = qHTS assay to test for compound auto fluorescence at 590 nm (red) in HEK293 cells (AID 720679)
How it was run: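 Each well held 2,000 HEK293 cells in medium containing 10% dialyzed FBS. Following 4-5 hr attachment at 37C, 23 nL test compound or DMSO was added; plates sat overnight, and red fluorescence (540/590nm) was recorded.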

[9] = qHTS assay to test for compound auto fluorescence at 535 nm (green) in HEK293 cells (AID 720680)
[10] = qHTS assay to test for compound auto fluorescence at 460 nm (blue) in HEK293 cell free culture (AID 720681)
How it was run: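 Blue fluorescence (Ex 405/Em 460 nm, triamterene-equivalent) was read immediately after pin transfer of compound or DMSO into medium (DMEM, 10% FBS) without cells.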

[11] = qHTS assay to test for compound auto fluorescence at 535 nm (green) in HEK293 cell free culture (AID 720682)
How it was run: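 Steps: dispense DMEM/10% FBS into empty wells; pin in compound or DMSO; measure fluorescence at 485/535 nm. Values are fluorescein equivalents.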

[12] = qHTS assay to test for compound auto fluorescence at 590 nm (red) in HepG2 cell free culture (AID 720684)
How it was run: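 No cells present: MEM + 10% FBS only. Compound pinned in, red label read (540/590 nm). Activity = fluorescence equivalent to Rose Bengal sodium.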

[13] = qHTS assay to test for compound auto fluorescence at 460 nm (blue) in HepG2 cell free culture (AID 720685)
How it was run: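 Cell-free plates of MEM plus 10% FBS received 23 nL compound or DMSO vehicle; blue-channel (405/460 nm) intensity scored against triamterene as reference fluorophore.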

[14] = qHTS assay to test for compound auto fluorescence at 535 nm (green) in HepG2 cell free culture (AID 720686)
[15] = qHTS assay to test for compound auto fluorescence at 460 nm (blue) in HepG2 cells (AID 720687)
How it was run: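 Blue-channel autofluorescence (Ex/Em 405/460 nm, triamterene-equivalent) was measured after 1 hr compound exposure at 37 C, 5% CO2. Cells were HepG2, plated overnight at 37 C in MEM plus 10% FBS.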

[16] = target: Glucocorticoid receptor (Homo sapiens) (UniProt P04150); test: qHTS assay to identify small molecule agonists of the glucocorticoid receptor (GR) signaling pathway (AID 720691; active means well fitted activation curve with a large enough effect in the signal ratio in the repeat runs, not every such curve was filed as active; the % refers to the signal ratio)
How it was run: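 A HeLa cervical cancer line expressing GR and a glucocorticoid response element-driven beta-lactamase gene is treated with compounds for 18 h; LiveBLAzer B/G FRET substrate is then applied and fluorescence read.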

[17] = target: Glucocorticoid receptor (Homo sapiens) (UniProt P04150); test: qHTS assay to identify small molecule antagonists of the glucocorticoid receptor (GR) signaling pathway (AID 720692; active means well fitted inhibition curve with a large enough effect in the signal ratio in the repeat runs, not every such curve was filed as active; the % refers to the signal ratio)
How it was run: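 GRE-bla HeLa line, dex-stimulated (5 nM final). Compound exposure 18 h, 37 C. Beta-lactamase FRET read after 2 h RT substrate.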

[18] = qHTS assay to test for compound auto fluorescence at 590 nm (red) in HEK293 cell free culture (AID 720683)
How it was run: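 Red-channel autofluorescence of compounds in culture medium (DMEM, 10% FBS), no cells, measured at 540/590 nm. Rose Bengal sodium is the reference fluorophore for equivalence.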

[19] = qHTS assay for small molecules that induce genotoxicity in human embryonic kidney cells expressing luciferase-tagged ATAD5 - cell viability (AID 651634; calls by dose curve; further: nearly all actives have a fitted effect of over 25% in size)
How it was run: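 Quantitative high-throughput format. HEK293T cells expressing ATAD5 fused to luciferase were plated at 2,000 cells/well and treated 15.5 hr with compound versus DMSO. Viability was determined by fluorescent live-cell protease substrate, 30 min at 37C.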
On the % scale 0 is the no-effect control and ±100 the full control effect.

Chain of Glucocorticoid receptor (Homo sapiens) (P04150 whole entry, looked up): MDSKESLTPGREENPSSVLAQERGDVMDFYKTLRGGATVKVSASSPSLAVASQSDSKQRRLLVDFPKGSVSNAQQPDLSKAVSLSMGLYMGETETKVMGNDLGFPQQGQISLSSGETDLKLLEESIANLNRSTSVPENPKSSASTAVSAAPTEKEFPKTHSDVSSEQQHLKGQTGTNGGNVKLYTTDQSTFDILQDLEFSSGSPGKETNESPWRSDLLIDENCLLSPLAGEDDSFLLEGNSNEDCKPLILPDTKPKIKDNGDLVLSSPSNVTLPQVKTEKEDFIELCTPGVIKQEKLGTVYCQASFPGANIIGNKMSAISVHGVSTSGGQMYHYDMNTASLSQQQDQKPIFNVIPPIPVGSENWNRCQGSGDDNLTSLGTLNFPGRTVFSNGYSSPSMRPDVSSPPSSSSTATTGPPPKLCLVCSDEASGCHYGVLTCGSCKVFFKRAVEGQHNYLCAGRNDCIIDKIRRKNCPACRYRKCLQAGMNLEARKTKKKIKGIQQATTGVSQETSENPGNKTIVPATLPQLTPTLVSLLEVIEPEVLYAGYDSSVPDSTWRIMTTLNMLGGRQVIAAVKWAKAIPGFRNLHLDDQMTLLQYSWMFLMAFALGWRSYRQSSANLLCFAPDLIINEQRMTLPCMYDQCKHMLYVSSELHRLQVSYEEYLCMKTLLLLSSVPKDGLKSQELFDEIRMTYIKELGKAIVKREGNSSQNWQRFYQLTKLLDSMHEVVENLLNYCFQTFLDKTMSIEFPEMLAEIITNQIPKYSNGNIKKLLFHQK

CCC(C)OC(C)CC (configuration not stated)
inactive: outcome [1] | outcome [2] | outcome [3] | Potency [4] | outcome [5] | outcome [6] | outcome [7] | outcome [8] | outcome [9] | outcome [10] | outcome [11] | outcome [12] | outcome [13] | outcome [14] | outcome [15] | Potency [16] | outcome [17]

CN(C)CCCO[C@@H]1[C@H]2OC(C)(C)O[C@H]2O[C@@H]1C(O)CO (some centres not stated)
inactive: outcome [1] | outcome [2] | outcome [3] | Potency [4] | outcome [5] | outcome [6] | outcome [7] | outcome [8] | outcome [9] | outcome [10] | outcome [11] | outcome [18] | outcome [12] | outcome [13] | outcome [14] | outcome [15] | Potency [16] | outcome [17]

CC(C)NCC(O)c1ccc2ccccc2c1 (configuration not stated)
inactive: outcome [2] | Potency [19] | outcome [3] | Potency [4] | outcome [5] | outcome [6] | outcome [7] | outcome [8] | outcome [9] | outcome [10] | outcome [11] | outcome [12] | outcome [13] | outcome [14] | outcome [15] | Potency [16] | outcome [17]

C=CCN1C[C@H](C(=O)N(CCCN(C)C)C(=O)NCC)C[C@@H]2c3cccc4[nH]cc(c34)C[C@H]21
inactive: outcome [1] | outcome [2] | outcome [3] | outcome [5] | outcome [6] | outcome [7] | outcome [8] | outcome [9] | outcome [10] | outcome [18] | outcome [12] | outcome [13] | outcome [14] | outcome [15] | outcome [17]

CCC/C=C(\C=O)CC
inactive: outcome [1] | outcome [2] | outcome [3] | Potency [4] | outcome [5] | outcome [6] | outcome [7] | outcome [8] | outcome [9] | outcome [10] | outcome [18] | outcome [12] | outcome [13] | outcome [14] | outcome [15]

COc1cc2c(cc1OC)C(=O)C(CC1CCN(Cc3ccccc3)CC1)C2 (configuration not stated)
inactive: outcome [1] | outcome [2] | outcome [3] | Potency [4] | outcome [5] | outcome [6] | outcome [7] | outcome [8] | outcome [9] | outcome [10] | outcome [18] | outcome [12] | outcome [13] | outcome [14] | outcome [15]

C/C=C(\C)C(C)=O
inactive: outcome [2] | Potency [19] | outcome [5] | outcome [6] | outcome [7] | outcome [8] | outcome [9] | outcome [10] | outcome [11] | outcome [18] | outcome [12] | outcome [13] | outcome [14] | outcome [15] | Potency [16] | outcome [17]

CN(C)CCOC(=O)C(c1ccccc1)C1(O)CCCC1 (configuration not stated)
inactive: outcome [1] | Potency [19] | outcome [3] | Potency [4] | outcome [5] | outcome [6] | outcome [7] | outcome [8] | outcome [9] | outcome [10] | outcome [11] | outcome [18] | outcome [12] | outcome [13] | outcome [14] | outcome [15] | Potency [16] | outcome [17]

Cc1ccc(C)c([N+](=O)[O-])c1
inactive: outcome [2] | Potency [19] | Potency [4] | outcome [5] | outcome [6] | outcome [7] | outcome [8] | outcome [9] | outcome [10] | outcome [11] | outcome [18] | outcome [12] | outcome [13] | outcome [14] | outcome [15] | Potency [16]

COC(=O)c1cc(Cl)cc(Cl)c1
inactive: outcome [1] | outcome [3] | outcome [5] | outcome [6] | outcome [7] | outcome [8] | outcome [9] | outcome [10] | outcome [11] | outcome [18] | outcome [12] | outcome [13] | outcome [14] | outcome [15] | outcome [17]

C[C@H]1[C@@H](c2ccccc2)NC(=O)N1C
inactive: outcome [2] | Potency [19] | outcome [3] | outcome [5] | outcome [6] | outcome [7] | outcome [8] | outcome [9] | outcome [10] | outcome [11] | outcome [18] | outcome [12] | outcome [13] | outcome [14] | outcome [15]

CC(C)CO
inactive: outcome [2] | outcome [3] | Potency [4] | outcome [5] | outcome [6] | outcome [7] | outcome [8] | outcome [9] | outcome [10] | outcome [11] | outcome [18] | outcome [12] | outcome [13] | outcome [14] | outcome [15] | Potency [16] | outcome [17]

Cc1ccc(N)cc1S(=O)(=O)O
inactive: outcome [1] | outcome [2] | outcome [3] | outcome [5] | outcome [6] | outcome [7] | outcome [8] | outcome [9] | outcome [10] | outcome [11] | outcome [18] | outcome [12] | outcome [13] | outcome [14] | outcome [15] | Potency [16] | outcome [17]

CCCCCC(C)O (configuration not stated)
inactive: outcome [1] | outcome [2] | outcome [3] | Potency [4] | outcome [5] | outcome [6] | outcome [7] | outcome [8] | outcome [9] | outcome [10] | outcome [11] | outcome [18] | outcome [12] | outcome [13] | outcome [14] | outcome [15] | Potency [16] | outcome [17]

CC(C)Cn1cnc2c1c(=O)n(C)c(=O)n2C
inactive: outcome [2] | outcome [3] | Potency [4] | outcome [5] | outcome [6] | outcome [7] | outcome [8] | outcome [9] | outcome [10] | outcome [11] | outcome [12] | outcome [13] | outcome [14] | outcome [15]

COc1ccc2c(c1)c1c3n2CCN(C)C3=NCC1
inactive: Potency [19] | outcome [3] | Potency [4] | outcome [5] | outcome [6] | outcome [7] | outcome [8] | outcome [9] | outcome [10] | outcome [11] | outcome [12] | outcome [13] | outcome [14] | outcome [15] | Potency [16]

CC(O)CC(C)O (configuration not stated)
inactive: outcome [2] | Potency [19] | outcome [3] | outcome [5] | outcome [6] | outcome [7] | outcome [8] | outcome [9] | outcome [10] | outcome [12] | outcome [13] | outcome [14] | outcome [15] | Potency [16] | outcome [17]

CO[Si](CCCn1c(=O)n(CCC[Si](OC)(OC)OC)c(=O)n(CCC[Si](OC)(OC)OC)c1=O)(OC)OC
inactive: outcome [2] | Potency [19] | outcome [3] | Potency [4] | outcome [5] | outcome [6] | outcome [7] | outcome [8] | outcome [9] | outcome [10] | outcome [12] | outcome [13] | outcome [14] | outcome [15]

CC(=O)Nc1ccc(OC(=O)c2ccccc2OC(C)=O)cc1
inactive: outcome [1] | outcome [3] | outcome [5] | outcome [6] | outcome [7] | outcome [8] | outcome [9] | outcome [10] | outcome [11] | outcome [12] | outcome [13] | outcome [14] | outcome [15] | Potency [16]

CC1CC(=O)CC(C)(C)C1 (configuration not stated)
inactive: outcome [1] | outcome [2] | outcome [3] | outcome [5] | outcome [6] | outcome [7] | outcome [8] | outcome [9] | outcome [10] | outcome [11] | outcome [18] | outcome [12] | outcome [13] | outcome [14] | outcome [15] | outcome [17]

COc1c2occc2c(OC)c2c(=O)cc(C)oc12
inactive: outcome [1] | Potency [19] | fluorescence, relative to Rose Bengal [5] 0.0231% [at 18.6 µM] | fluorescence, % of fluorescein control [6] -0.275% [at 18.6 µM] | fluorescence, % of triamterene [7] 0.0098% [at 18.6 µM] | fluorescence, % of fluorescent control [8] 0.0103% [at 18.6 µM] | fluorescence, % of fluorescein [9] -0.0108% [at 18.6 µM] | fluorescence, % of fluorescent control [10] -0.0224% [at 18.6 µM] | activity change [11] 0.0751% [at 18.6 µM] | fluorescence, % of fluorescent control [18] -0.33% [at 18.6 µM] | fluorescence, % of Rose Bengal [12] -0.125% [at 18.6 µM] | fluorescence, % of fluorescent control [13] -0.0661% [at 18.6 µM] | fluorescence, % of fluorescein control [14] 0.0616% [at 18.6 µM] | fluorescence, % of fluorescent control [15] 0.0073% [at 18.6 µM] | outcome [17]
